Screens: PubChem, National Center for Advancing Translational Sciences (NCATS)
NS1 inh: inhibitors of influenza NS1 protein function | hit rate 0.4% among 270,000 | Potency, µM (titrated, usually from 46.1 µM), without a hit: top-dose activity, positive = more growth | AID 2326; calls by dose curve; note: potency is the fitted concentration of half-maximal effect; actives are rising curves; nearly all actives have a fitted effect of over 50% in size
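OD600 was taken as the measure of yeast growth restored by compound in an NS1-expressing S. cerevisiae strain. Cells had been washed out of glucose medium and diluted 1:100 into galactose -URA medium, pH 6.0.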
Pf growth 96h: P. falciparum growth inhibition at 96 hours; AID 504834; P. falciparum luciferase reporter growth, 96 h; Potency, µM (doses to about 28.7 µM), inactives show at the highest dose activity change, negative = inhibition, actives largely listed as inhibitors; hit rate 6.9% among 320,000; note: potency is the fitted concentration of half-maximal effect; % is set by controls: 0 for no effect and ±100 for the full control effect
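Two parasite generations (96 h, 37 C, 5% CO2) of compound exposure in infected erythrocytes (0.05% parasitemia, 2% hematocrit). Luciferase-reporter P. falciparum; decreased luminescence indicates inhibited growth, aimed at apicoplast-acting delayed death.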
Pf growth 48h: P. falciparum growth inhibition at 48 hours (one generation). P. falciparum luciferase growth in erythrocytes, 48 h. hit rate 5.9% among 310,000. Potency, µM (series often up to 28.7 µM), for the others: top-dose activity change, negative = inhibition, usual class: inhibitors; note: potency is the fitted concentration of half-maximal effect; % is set by controls: 0 for no effect and ±100 for the full control effect
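Here the parasites carry a stable luciferase gene and grow inside erythrocytes in Albumax-based RPMI medium with compound for one erythrocytic cycle. Activity is scored as loss of luminescent signal.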
Shiga inhibitor: blocks Shiga toxin action in Vero cells; inhibition, % at 38.7 µM; AID 2315; Vero cells, Shiga toxin protein synthesis inhibition reporter; hit rate 9.2% among 290,000; in the data active = inhibition mostly above about 28%, no sharp cut-off; inactive = mostly below about 43%; note: 0% is about no effect
Cycloheximide cs: affects cycloheximide protein synthesis inhibition readout, counter-screen; cell reporter, cycloheximide protein synthesis inhibition counterscreen; max response, %; hit rate 12% among 300,000; AID 2314; in the data active = max response mostly above about 13%, no sharp cut-off; inactive = mostly below about 14%; note: read at 38.3 µM for the half of the compounds with a filed dose; 0% is about no effect
* marks the source's active call; other numbers are inactive results; u = inconclusive; x = no result given; + = active, no number; [ ] = dose if it differs, or a comment. In the library only some 21% were active in any assay of this set; here they are far more common. Unless noted, calls come from the whole dose curve; as a rule, active = well fitted inhibition curve with a large enough effect; inconclusive = small, poorly fitted or top-dose-only effect, or another doubt; inactive = no such curve, though single readings can be large or run the other way.

SMILES	NS1 inh	Pf growth 96h	Pf growth 48h	Shiga inhibitor	Cycloheximide cs
Cn1c(=O)c(=O)n(C)c2cc(S(=O)(=O)CCC(=O)Nc3ccc(F)cc3)ccc21	10%	u	3%	7	-3
COc1ccc(CN2CCCC(CO)(Cc3ccc(F)cc3)C2)c(OC)c1OC (stereo unspecified)	0%	12µM*	-17%	-4	1
COC(=O)c1sc2nc(CSc3nc4ccc(C)cc4[nH]3)[nH]c(=O)c2c1C	-1%	u	x	-6	-5
Cc1ccc(/C=N/Nc2cn[nH]c(=O)n2)o1	-7%	11%	35%	88*	24*
Cc1cccc(Oc2ccc(N)cc2)c1	-4%	34%	x	43	31*
COc1ccc(-n2cnc3cc(C(=O)NCC4CCCO4)ccc32)cc1 (stereo unspecified)	1%	46%	34%	20	2
CN(C(=O)c1ccccc1Cl)c1ccccc1	3%	x	u	10	-2
O=C(NC1CCCC1)c1c(O)nc2sccn2c1=O	x	u	-28%	x	x
COc1ccc2[nH]c3c(N4CCc5ccccc5C4)ncnc3c2c1	-6%	u	u	13	28*
Cc1cc2c3c(c1)C(C)(c1ccccc1)CC(C)(C)N3C(=O)C21C(C#N)=C(N)OC2=C1C(=O)CC(C)(C)C2 (stereo unspecified)	22%	1.9µM*	x	-5	9
COc1cc(NC(=O)Nc2cccc3cccnc23)cc(OC)c1OC	-35%	-21%	u	26	16*
Cc1nn(C)c(C(=O)N/N=C/c2cccc3ccccc23)c1Cl	9%	-13%	21%	43*	11*
Cc1cc2c(cc1S(=O)(=O)CCC(=O)N(C)Cc1ccccc1)OCC(=O)N2	9%	-24%	2%	-3	-2
COc1ccc(C(c2nnnn2C2CCCC2)N2CCC(C)CC2)c(OC)c1 (stereo unspecified)	-18%	3%	12µM*	-12	-2
Cc1cc2nccc(-c3ccccn3)n2n1	x	31%	u	-5	-4
COc1cccc(C2/C(=C(/O)c3ccc4c(c3)CC(C)O4)C(=O)C(=O)N2CCCn2ccnc2)c1 (stereo unspecified)	-12%	7%	12%	22	4
Cc1ccc(C(=O)NC2CC(=O)N(c3ccc4c(c3)OCCO4)C2)cc1[N+](=O)[O-] (stereo unspecified)	x	8%	-12%	x	x
Nc1cc(=O)[nH]c(SCC(=O)Nc2cc(S(=O)(=O)N3CCOCC3)ccc2Cl)n1	x	-3%	0%	-27	2
O=C(NC1CCCCC1)C(c1ccc2ncccc2c1)N(Cc1ccc2c(c1)OCO2)C(=O)c1ccc2c(c1)OCCO2 (stereo unspecified)	19%	u	7.4µM*	-13	-1
O=C(COC(=O)CCc1nc2ccccc2c(=O)[nH]1)NC1CCS(=O)(=O)C1 (stereo unspecified)	x	34%	33%	26	34*
COc1ccccc1OCC(=O)NC1CCCc2ccccc21 (stereo unspecified)	-11%	-5%	-3%	-10	-4
Cc1ccc(-c2cnc(-c3ccncc3)o2)cc1	-49%	x	-14%	95*	33*
O=C(COC(=O)c1ccccc1C(=O)N1CCN(c2ccccc2)CC1)Nc1ccccc1	-2%	-9%	4.1µM*	14	1
COC(=O)C1=C(C(=O)c2ccccc2)C(c2ccc(O)c(OC)c2)n2nnnc2N1 (stereo unspecified)	-8%	-53%	0%	-6	-2
Cc1cc(/C=C(\C#N)C(=O)O)c(C)n1CC1CCCO1 (stereo unspecified)	x	18%	-2%	-20	-3
SMILES	NS1 inh	Pf growth 96h	Pf growth 48h	Shiga inhibitor	Cycloheximide cs
COc1ccc(-c2ccc(C3C(C#N)=C(N)Oc4n[nH]c(C)c43)o2)cc1 (stereo unspecified)	-9%	13%	56%	20	23*
O=C(/C(Br)=C/Nc1cc(Cl)ccc1Cl)C(F)(F)F	7%	27%	10%	9	10
O=C(NCCCc1ccccc1)c1ccc(-n2cncn2)c([N+](=O)[O-])c1	x	3%	u	x	x
NC(=O)CSc1nc(N)c2c3c(sc2n1)CCCCC3	11%	37%	45%	39	21*
COc1cc2cncc(Cc3ccc(Cl)cc3)c2cc1OC	x	u	8.3µM*	x	x
CCCC(=O)n1nc(-c2ccco2)nc1SCc1ccccc1	-29%	45%	39%	+	43*
O=C(CNC(=O)c1ccc(Cl)cc1Cl)OCC(=O)c1ccc2c(c1)OCCO2	-47%	39%	x	73*	31*
CCCCn1c(CN2CCN(c3ccc(F)cc3)CC2)nc2c1c(=O)n(C)c(=O)n2C	-15%	u	-1%	79	30*
O=C(N/N=C/c1ccncc1)c1ccc(NC(=O)c2ccc(Cl)cc2)cc1	x	-8%	u	18	-2
Cc1ccc(OCC(=O)Nc2cc(C(=O)O)cc(C(=O)O)c2)cc1C	x	-15%	8%	17	4
CN1C(=O)NC(c2ccc(O)cc2)C(C(=O)c2cccs2)C1(O)C(F)(F)F (stereo unspecified)	-10%	u	u	111*	34
CC1(C(=O)N2CC3(CC(c4cccc([N+](=O)[O-])c4)=NO3)C[C@H]2C(=O)NCC(N)=O)CC1 (stereo partly specified)	0%	64%	18%	-14	-3
Cc1ccc(NC(=O)CC(NCC2CCCO2)C(=O)O)cc1C (stereo unspecified)	x	-19%	6%	-11	-1
Cc1ccc(-c2nc3ccccc3c(=O)n2Cc2ccccc2)cc1	-31%	u	8%	-20	-3
Cc1ccccc1-n1nc2c(c1NC(=O)/C=C\c1ccc3c(c1)OCO3)CSC2	20%	12µM*	u	-6	-4
C=CCN1C(=S)N[C@@H]2CS(=O)(=O)C[C@@H]21	-3%	7%	-11%	1	-2
Cc1oc2ccc(O)cc2c1C(=O)c1ccc([N+](=O)[O-])cc1	-2%	33%	47%	4	0
Cc1ccc(C2(C)NC(=O)N(CC(=O)N(C)CC(=O)Nc3cccc4ccccc34)C2=O)cc1 (stereo unspecified)	x	6%	4%	x	x
O=C(O)CCCn1cc(NC(=O)COc2ccc([N+](=O)[O-])cc2)cn1	x	36%	u	4	-8
COc1nc(N=C(N)N)nc2ccc(C)cc12	7%	u	2.6µM*	-14	0
Cc1ccc(Cl)cc1N1CCN(C(=O)c2cc3c(=O)[nH]c4ccccc4c3n2C)CC1	13%	9.3µM*	u	14	-2
CCOC(=O)C(=O)Nc1nnc(C2CCCCC2)s1	-57%	x	23%	13	8
CC(C)(C)c1ccc(OCCOc2ccc(C(C)(C)C)cc2NC=O)c(NC=O)c1	20%	2.6µM*	10µM*	-4	5
COc1cccc(-c2csc(NC(=O)Nc3ccccc3)n2)c1	-1%	u	9%[0.00184 µM]	57*	14*
N/C(=N\OC(=O)c1ccoc1)c1ccc(Br)cc1	-176%	12%	311%	90*	74*
SMILES	NS1 inh	Pf growth 96h	Pf growth 48h	Shiga inhibitor	Cycloheximide cs
CC1CCc2cc(F)ccc2N1C(=O)CSc1nnc2c(n1)[nH]c1ccccc12 (stereo unspecified)	13%	u	1.5µM*	19	-3
CCOC(=O)C1=C(c2ccccc2)c2ccc(OC)cc2N(S(=O)(=O)C(F)(F)F)C1C(=O)OCC (stereo unspecified)	x	x	x	22	1
CN(Cc1cccs1)C(=O)/C=C/c1ccccc1[N+](=O)[O-]	x	-18%	-5%	69*	31
C/C(=N\NC(=O)c1cccc([N+](=O)[O-])c1)c1ccco1	5%	13%	13%	50*	15*
Cc1ccc(C(=O)N/C(=C\c2ccc(-c3cc(Cl)ccc3Cl)o2)C(=O)NCc2cccnc2)cc1	-34%	u	25%	88	42
CC(C)NS(=O)(=O)c1ccc(CCC(=O)NCc2ccco2)cc1	5%	33%	4%	28	-3
O=C(NCc1ccc2c(c1)OCO2)c1cccc(S(=O)(=O)N2CCCC2)c1	-3%	-8%	4%	21	-1
N/C(=N\OC(=O)CCCN1C(=O)c2ccccc2C1=O)c1ccccn1	x	2%[5.75 µM]	-8%	-3	1
